Bioassay records as filed in PubChem BioAssay.
HPGD inh – blocks human HPGD enzyme activity | actives 4.3% (n = 150,000) | purified HPGD, NADH fluorescence kinetic, PGE2 substrate | AID 894 | P15428 | Potency, µM, actives largely listed as inhibitors
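NADH formation kinetics: reaction with 30 uM PGE2 and 1 mM NAD+ (final), 20 nM enzyme, Tris-HCl pH 8 with Tween 20, after 15 min compound preincubation at room temperature. Fluorescence change, last versus first of five reads.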
HTT ATP protect – protects HTT-Q103 PC12 cells, measured by ATP. PC12 HTT-Q103 induced, cytoprotection, ATP luminescence, 40 h. Potency, µM (doses to about 56.4 µM), most hits filed as activators. actives 0.14% (n = 230,000). AID 1471; active = well fitted curve in the direction sought with a large enough effect; inconclusive = small, poorly fitted or top-dose-only effect, or another doubt; inactive = no such curve, though single readings can be large; an effect the other way counts as inactive or inconclusive; also: nearly all actives have a fitted effect of over 45% in size
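Cells were plated at 1500 per well in phenol red-free DMEM with 5% equine and 5% calf serum. Tebufenozide (100 nM final) and compounds were added, then ATPlite reagent, and luminescence was read.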
HTT aggregate – reduces HttQ103-GFP aggregates in PC12 cells. Potency, µM (titrated, usually from 46.1 µM), usual class: inhibitors. PC12 HttQ103-GFP aggregates, Acumen cytometry, 40 h. actives 1.1% (n = 220,000); active = well fitted curve in the direction sought with a large enough effect; inconclusive = small, poorly fitted or top-dose-only effect, or another doubt; inactive = no such curve, though single readings can be large; an effect the other way counts as inactive or inconclusive; also: nearly all actives have a fitted effect of over 60% in size
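PC12/HTTQ103-GFP, ecdysone-inducible; teb 100 nM; cpd qHTS titration; GFP aggregates read on laser cytometer, Ex 488/Em 500-530 nm.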
Lamin A splicing – modulators of lamin A splicing | actives 0.01% (n = 200,000) | Potency, µM (series often up to 46.1 µM), actives largely listed as inhibitors | HeLa LMNA splicing GFP/RFP minigene ratio, 48 h | AID 1487; active = well fitted inhibition curve with a large enough effect in the signal ratio, with a control signal flat, not every such curve was filed as active; inconclusive = small, poorly fitted or top-dose-only effect, or effect the other way, or a change in a side signal; the % refers to the signal ratio
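Read-out is the ratio of GFP to DsRed2 object intensity, acquired by 488 nm laser-scanning cytometry on HeLa lamin A-EGFP minigene reporter cells. Compound incubation 48 hrs at 37 °C in Opti-MEM with 2% FBS; DMSO 0.5% final.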
ALDH1A1 inh-1 – inhibitors of human aldehyde dehydrogenase 1A1. Purified ALDH1A1, NADH fluorescence, propionaldehyde substrate. Potency, µM (top dose mostly 75.3 µM), usual class: inhibitors. actives 7.3% (n = 220,000). P00352
KDM4E inh – inhibitors of human JMJD2E histone demethylase. JMJD2E catalytic domain, FDH-coupled NADH fluorescence (FDH is formaldehyde dehydrogenase). actives 1.6% (n = 230,000). AID 2147. B2RXH2. Potency, µM (highest dose often 57.1 µM), most hits filed as inhibitors; also: nearly all actives have a fitted effect of over 50% in size
Target sequence (B2RXH2 1-337 limits assumed): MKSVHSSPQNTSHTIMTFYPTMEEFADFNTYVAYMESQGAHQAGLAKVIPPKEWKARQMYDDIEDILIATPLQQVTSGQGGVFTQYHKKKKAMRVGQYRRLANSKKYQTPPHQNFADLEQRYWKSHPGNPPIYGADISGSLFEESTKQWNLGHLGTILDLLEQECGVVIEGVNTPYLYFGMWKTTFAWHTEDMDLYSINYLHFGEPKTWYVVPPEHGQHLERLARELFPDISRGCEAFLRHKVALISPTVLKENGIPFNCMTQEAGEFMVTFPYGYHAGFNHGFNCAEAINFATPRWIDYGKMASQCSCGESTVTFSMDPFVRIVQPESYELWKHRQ
ALDH1A1 inh-2 – Blocks ALDH1A1 NADH production, follow-up. shares compounds with ALDH1A1 inh-1. purified ALDH1A1, NADH fluorescence, propionaldehyde/NAD+. Potency, µM (highest dose often 57.1 µM), usual class: inhibitors. actives 90% (n = 90); calls by dose curve
Each line names hits and unclear results; the compound was inactive in the other large screens (follow-up assays come after a bar, where shown). The list is not random: actives were taken first. Their share in the collection is about 9.2%. Unless noted, calls follow the shape of the dose curve; as a rule, active = well fitted inhibition curve with a large enough effect (not every such curve was filed as active); inconclusive = small, poorly fitted or top-dose-only effect, or another doubt; inactive = no such curve, though single readings can be large or run the other way.

CCN(CC)C(=O)CN1C(=O)C(=O)c2ccccc21	ALDH1A1 inh-1 0.02µM (no result: HPGD inh) | ALDH1A1 inh-2 0.089µM
O=C(CN1C(=O)C(=O)c2ccccc21)NCCc1ccccc1	ALDH1A1 inh-1 0.089µM (no result: HPGD inh, Lamin A splicing) | ALDH1A1 inh-2 0.063µM
O=C(CSc1nnnn1-c1ccccc1)Nc1nsc(-c2ccc(Cl)cc2)n1	HPGD inh inconclusive, ALDH1A1 inh-1 inconclusive
Cc1ccc(S(=O)(=O)N2c3ccccc3-c3c(ssc3=S)C2(C)C)cc1	none
COc1ccc(S(=O)(=O)NCC2CCCN(C(=O)c3sccc3C)C2)cc1 (stereo unspecified)	Lamin A splicing inconclusive, ALDH1A1 inh-1 0.18µM (no result: HPGD inh) | ALDH1A1 inh-2 0.089µM
COc1ccc(-c2cn3nc(N4CCCC(C(=O)NCc5ccccc5Cl)C4)sc3n2)cc1 (stereo unspecified)	none (no result: HPGD inh, HTT ATP protect, HTT aggregate, ALDH1A1 inh-1, KDM4E inh)
Cc1oc(-c2cccc(Br)c2)nc1CSc1nc2ncccc2[nH]1	none (no result: HPGD inh, HTT ATP protect, HTT aggregate, ALDH1A1 inh-1, KDM4E inh)
CCN(CC)C(=O)CSc1nc2ccccc2c(=O)n1CCC(=O)NCc1ccc(F)cc1	HPGD inh inconclusive, ALDH1A1 inh-1 1µM | ALDH1A1 inh-2 2µM
O=C(CN(Cc1ccccc1)C(=O)c1cc2c(s1)CCC2)NCc1cccs1	ALDH1A1 inh-1 0.45µM | ALDH1A1 inh-2 0.071µM
CCOc1ccc(NC(=O)CN2CCN(CC(=O)c3ccc(OCC)cc3)CC2)cc1	ALDH1A1 inh-1 1.4µM | ALDH1A1 inh-2 4.5µM
CN(C/C=C\c1ccccc1)Cc1cccc2ccccc12	HTT aggregate inconclusive, Lamin A splicing inconclusive
CCOC(=O)CSc1nc2c(sc3ccccc32)c(=O)n1CCO	none (no result: HPGD inh, HTT ATP protect, HTT aggregate, ALDH1A1 inh-1, KDM4E inh)
Cn1c(SCC(=O)Nc2ccc3c(c2)OCCO3)nnc1-c1ccco1	ALDH1A1 inh-1 0.032µM (no result: HPGD inh) | ALDH1A1 inh-2 25µM
CC1=CC2=NC(=O)/C(=C\c3ccc(OC(=O)c4ccco4)cc3)C(=N)N2O1	ALDH1A1 inh-1 inconclusive, KDM4E inh inconclusive (no result: HPGD inh, Lamin A splicing)
CC(C)c1nc(N(C)S(C)(=O)=O)nc(-c2ccc(F)cc2)c1/C=C/C(O)CC(O)CC(=O)O (stereo unspecified)	Lamin A splicing inconclusive, ALDH1A1 inh-1 0.22µM | ALDH1A1 inh-2 0.13µM
C=C(CO)[C@H]1Cc2c(ccc3c2O[C@H]2COc4cc(OC)c(OC)cc4[C@@H]2C3=O)O1	none (no result: HPGD inh, HTT aggregate, Lamin A splicing, ALDH1A1 inh-1, KDM4E inh)
O=C(CN1CCN(C2CCCCC2)CC1)Nc1ccccc1-c1ccccc1	ALDH1A1 inh-1 6.3µM, KDM4E inh inconclusive | ALDH1A1 inh-2 inconclusive
COC(=O)[C@]1(C)CCC[C@]2(C)c3ccc(C(C)C)cc3C(=O)CC12 (stereo partly specified)	ALDH1A1 inh-1 inconclusive (no result: HTT ATP protect, HTT aggregate)
O=C1O/C(=C/Br)CCC1c1cccc2ccccc12 (stereo unspecified)	HPGD inh 20µM, Lamin A splicing inconclusive, ALDH1A1 inh-1 0.5µM (no result: HTT ATP protect, HTT aggregate) | ALDH1A1 inh-2 0.63µM
COc1ccc(NC(=O)/C=C\c2ccc(Cl)cc2)cc1	none (no result: HPGD inh, HTT aggregate, Lamin A splicing, ALDH1A1 inh-1, KDM4E inh)
CCc1ccc(NC(=O)C(CC)Sc2nc3cc4c(cc3c(=O)n2Cc2ccco2)OCO4)cc1 (stereo unspecified)	HTT aggregate inconclusive, ALDH1A1 inh-1 0.4µM | ALDH1A1 inh-2 0.22µM
COc1ccc(CN2CCCC(C(=O)N3CCCC3)C2)cc1 (stereo unspecified)	KDM4E inh inconclusive
CCC(Sc1nc2cc(OC)c(OC)cc2c(=O)n1Cc1ccco1)C(=O)NCCOC (stereo unspecified)	ALDH1A1 inh-1 0.79µM | ALDH1A1 inh-2 0.25µM
CCC(=O)N1c2ccccc2CC1C(=O)NCCCN1CCN(c2cc(C)ccc2C)CC1 (stereo unspecified)	none (no result: HPGD inh, HTT ATP protect, HTT aggregate, ALDH1A1 inh-1, KDM4E inh)
COc1ccc(S(=O)(=O)NCC2CCCN(C(=O)CC3CCCC3)C2)cc1 (stereo unspecified)	ALDH1A1 inh-1 0.79µM (no result: HPGD inh) | ALDH1A1 inh-2 0.89µM
COc1ccc([N+](=O)[O-])cc1NC(=O)C(C)N1CCN(C(=O)c2ccco2)CC1 (stereo unspecified)	ALDH1A1 inh-1 1.3µM (no result: HPGD inh, Lamin A splicing) | ALDH1A1 inh-2 3.2µM
